Screening data from PubChem BioAssay.
Only a selection was taken, and hits are over-represented in it overall.
Algae TAG accum: inducers of TAG accumulation in Chlamydomonas, primary screen, qHTS, Chlamydomonas reinhardtii | Nile Red fluorescence, 72 h | AID 1159537, 2015 | hit rate 0.84% among 44,000 | calls only at 10 µM (by protocol); call rule not given here;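 also: hits raise Nile Red signal meaning more stored TAG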
* hit, by the source's call; i = inactive; + = active, no number.

SMILES | Algae TAG accum
CCOc1ccc(Nc2nc(-c3ccc(CC(C)C)cc3)cs2)cc1 | i
CN1CCN(C(=O)CN(C2CCCCC2)S(=O)(=O)c2ccc(F)cc2)CC1 | i
Cc1ccc(S(=O)(=O)c2cc3c(=O)n4cc(C)ccc4nc3n(Cc3ccccc3)c2=N)cc1 | i
Cc1ccc(OCCCN2CCOCC2)cc1C | i
CC(C)c1ccccc1NC(=O)C1CC1 | i
O=C(Cc1ccccc1)N1CCN(C(=O)c2ccc(-c3ccccc3)cc2)CC1 | i
CCN1CCN(C(=O)c2ccc(C(C)(C)C)cc2)CC1 | +
COc1ccccc1N1CCN(C2CCC(C)CC2)CC1 (stereo unspecified) | i
COc1ccc(NC(=O)CSc2nc(CSc3ccc(Cl)cc3)cc(=O)[nH]2)cc1OC | i
COc1cc(C(=O)N2CCN(Cc3ccccc3F)CC2)cc(OC)c1OC | i
CCOc1ccccc1N1CCN(C(=O)c2c(Cl)cccc2Cl)CC1 | i
OC1CCN(Cc2cccc(Oc3ccccc3)c2)CC1 | i
COc1cc(C)c(C)cc1S(=O)(=O)NCCN1CCOCC1 | i
CC(C)CC(=O)N1CC(=O)NC(=O)C1 | i
Clc1ccc(N2CCN(Cc3cccs3)CC2)cc1 | i
O=C(O)CCSCC(=O)c1ccc(NS(=O)(=O)c2ccccc2)cc1 | +
COC1=Nc2ccccc2/C1=C\N(C)C | i
c1ccc(OCCN2CCCC2)cc1 | i
COc1ccccc1CC(=O)NC12CC3CC(CC(C3)C1)C2 | i
Cc1ccccc1OCCCCN1CCOCC1 | +
C=C(C)CN(CC)C1CCN(Cc2ccccc2)CC1 | i
CCOc1cc(CN2CCN(c3ccccc3OC)CC2)ccc1OC | i
COc1cc(C(=O)Nc2cccc(C(=O)c3ccc(C)c(C)c3)c2)cc(OC)c1OC | +
CCOc1ccc(NC(=O)C(C)Sc2nc3ccccc3c(=O)n2-c2ccccc2)cc1 (stereo unspecified) | i
COc1cc(C(=O)Nc2ccc(-c3nc4ccccc4s3)c(O)c2)cc(OC)c1OC | i
SMILES | Algae TAG accum
O=C(N/C(=C/c1cccc([N+](=O)[O-])c1)c1nc2ccccc2[nH]1)c1cccs1 | i
CN(CC(O)COc1ccc(Br)cc1)C1CCCCC1 (stereo unspecified) | +
COc1ccccc1N1C(=O)CC(N2CCc3ccccc3C2)C1=O (stereo unspecified) | i
COc1ccc(Br)cc1S(=O)(=O)N(CC(=O)N1CCCCC1)c1ccccc1 | i
O=[N+]([O-])c1ccc(OCCCN2CCCC2)cc1 | i
Cc1ccc(S(=O)(=O)c2ccc(C)cc2)cc1 | i
Cc1cc(Oc2ccc([N+](=O)[O-])cc2)nc(NCc2ccccc2)n1 | i
COc1cc(CN2CCN(c3ccc([N+](=O)[O-])cc3)CC2)cc(Br)c1O | i
Cc1ccc(Cn2cnc3c(cnn3-c3ccccc3)c2=O)c(C)c1 | +
CCN(Cc1ccccc1)C(=O)C1CCNCC1 | i
CN(C)C(=O)CSc1nnc(-c2ccc(Cl)cc2Cl)n1N | i
CCN1CCN(C/C=C/c2ccccc2)CC1 | i
COc1ccc(OC)c(NC(=O)CSc2nnc(-c3ccc(Cl)cc3Cl)n2N)c1 | i
OC(COc1ccc(Br)cc1)CN1CCCCCC1 (stereo unspecified) | +
CC(C)c1ccc(CN2CCOCC2)cc1 | +
O=C(CSc1nc2ccccc2c(=O)[nH]1)NCc1ccco1 | i
Cc1cc(OCC(=O)Nc2ccc3c(c2)C(=O)N(C)C3=O)cc(C)c1Cl | i
CCOc1ccc(N(C(C)C(=O)NCc2ccccc2OC)S(C)(=O)=O)cc1 (stereo unspecified) | i
COc1ccc(NC(=O)/C(=C/c2cccs2)NC(=O)c2cccs2)cc1 | i
COc1cc(CN2CCN(C/C=C/c3ccccc3)CC2)cc(OC)c1OC | i
CC(C)Oc1ccc(C(=O)Nc2ccccc2C(N)=O)cc1 | i
COc1cc(CN2CCN(Cc3ccc([N+](=O)[O-])cc3)CC2)cc(OC)c1 | +
CCc1ccc(NS(=O)(=O)CC)cc1 | i
CCc1cccc(C)c1NC(=O)Cc1ccccc1OC | i
COc1cc(NS(=O)(=O)c2ccc(NC(=O)c3ccccc3F)cc2)ncn1 | i
SMILES | Algae TAG accum
O=C(Nc1ccccc1C(=O)NCc1ccccc1)c1ccc([N+](=O)[O-])cc1 | +
O=C(O)c1ccc(NC(=O)c2ccc([N+](=O)[O-])cc2)cc1 | i
Nn1c(SCC(=O)Nc2ccccc2F)nnc1-c1ccc(Cl)cc1Cl | i
CCc1cccc(C)c1NC(=O)CSc1nnnn1-c1ccccc1 | i
CCOc1cc(/C=C(\C#N)c2ccc([N+](=O)[O-])cc2)ccc1O | i
CCc1cc2c(=O)c(-c3nc4ccccc4n3C)coc2c(CN2CCN(CCO)CC2)c1O | i
COCCNC(=O)c1ccc(OC)c([N+](=O)[O-])c1 | i
CCC(C)c1ccccc1OCCNC(C)C (stereo unspecified) | i
Cc1ccc(S(=O)(=O)NCC23C=CC(O2)C2C(=O)N(Cc4ccccc4)C(=O)C23)cc1 (stereo unspecified) | i
